# Laboratory results: publication PMC7862700, “An all-to-all approach to the identification of sequence-specific readers for epigenetic DNA modifications on cytosine”
# Key:
# Test in all cases: DAPPL (digital affinity profiling via proximity ligation, sequencing); 10 mM Tris-HCl pH 7.5, 50 mM NaCl, 1 mM DTT, 4% glycerol, room temperature, 30 min; GST-TFs on glutathione beads, 16-mer random dsDNA library, 0.1% formaldehyde crosslink after washing; high values mean tight binding
# Conditions in all cases: protein: recombinant; tags: N-terminal GST; dsDNA, one strand shown
# FLI1 = target: T1, FLI1 (Homo sapiens, UniProt Q01543 1-452)
# T1 sequence: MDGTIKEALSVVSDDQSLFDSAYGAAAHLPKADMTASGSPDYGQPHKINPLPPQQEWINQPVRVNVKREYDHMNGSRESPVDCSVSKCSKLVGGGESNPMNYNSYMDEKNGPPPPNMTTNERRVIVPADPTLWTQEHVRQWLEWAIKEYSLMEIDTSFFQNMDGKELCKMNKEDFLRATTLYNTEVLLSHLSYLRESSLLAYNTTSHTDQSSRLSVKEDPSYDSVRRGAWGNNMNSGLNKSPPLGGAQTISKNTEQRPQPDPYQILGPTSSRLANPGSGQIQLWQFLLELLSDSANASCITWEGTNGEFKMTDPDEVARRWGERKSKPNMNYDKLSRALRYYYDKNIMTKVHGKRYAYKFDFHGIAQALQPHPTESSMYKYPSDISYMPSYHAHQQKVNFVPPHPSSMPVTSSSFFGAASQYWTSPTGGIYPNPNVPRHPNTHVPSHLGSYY
# Procedure, shortened: (§1)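 Human transcription factors carrying a GST fusion were produced in yeast, bound to glutathione beads, tagged with DNA barcodes and pooled together with a tag-only sample. Each pool was held with 200 nmole of a random double-stranded 16-mer DNA library in Tris/NaCl/DTT/glycerol buffer for 30 min at room temperature, then washed, crosslinked in 0.1% formaldehyde, proximity-ligated with BsaI/T4 ligase (1 h, 37 °C), PCR-amplified and sequenced on an Illumina NextSeq500. Binding signal is the read frequency of each hexamer for a given factor divided by its frequency in the tag-only sample.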
# SPI1 = SPI1 (Homo sapiens, UniProt P17947 1-270)
# Procedure, shortened: as §1
# ELK3 = target: T2, ELK3 (Homo sapiens, UniProt P41970 1-407)
# T2 sequence: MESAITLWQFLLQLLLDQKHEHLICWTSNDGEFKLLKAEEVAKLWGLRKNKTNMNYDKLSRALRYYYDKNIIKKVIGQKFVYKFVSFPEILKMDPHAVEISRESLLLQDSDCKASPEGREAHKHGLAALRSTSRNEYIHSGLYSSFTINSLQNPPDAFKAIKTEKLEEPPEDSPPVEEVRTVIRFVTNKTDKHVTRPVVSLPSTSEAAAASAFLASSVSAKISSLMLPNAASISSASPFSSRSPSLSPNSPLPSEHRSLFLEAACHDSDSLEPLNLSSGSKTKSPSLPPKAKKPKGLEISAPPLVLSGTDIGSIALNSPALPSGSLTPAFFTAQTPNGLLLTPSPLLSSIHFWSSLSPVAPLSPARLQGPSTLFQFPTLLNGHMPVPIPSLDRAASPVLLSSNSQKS
# Procedure, shortened: as §1
# ELK4 = target: T3, ELK4 (Homo sapiens, UniProt P28324-2 1-405)
# T3 sequence: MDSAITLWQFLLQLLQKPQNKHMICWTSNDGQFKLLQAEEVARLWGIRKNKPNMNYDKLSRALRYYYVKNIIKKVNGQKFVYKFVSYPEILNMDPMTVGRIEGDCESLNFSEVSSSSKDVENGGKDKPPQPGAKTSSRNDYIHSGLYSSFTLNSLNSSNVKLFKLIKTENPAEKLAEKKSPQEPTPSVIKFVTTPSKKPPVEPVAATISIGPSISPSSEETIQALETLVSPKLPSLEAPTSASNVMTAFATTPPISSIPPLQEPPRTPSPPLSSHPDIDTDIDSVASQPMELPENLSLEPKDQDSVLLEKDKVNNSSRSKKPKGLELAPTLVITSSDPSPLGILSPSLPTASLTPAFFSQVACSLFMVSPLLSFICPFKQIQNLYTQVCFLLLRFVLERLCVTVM
# Procedure, shortened: as §1
# ETV3L = target: T4, ETV3L (Homo sapiens, UniProt Q6ZN32 1-361)
# T4 sequence: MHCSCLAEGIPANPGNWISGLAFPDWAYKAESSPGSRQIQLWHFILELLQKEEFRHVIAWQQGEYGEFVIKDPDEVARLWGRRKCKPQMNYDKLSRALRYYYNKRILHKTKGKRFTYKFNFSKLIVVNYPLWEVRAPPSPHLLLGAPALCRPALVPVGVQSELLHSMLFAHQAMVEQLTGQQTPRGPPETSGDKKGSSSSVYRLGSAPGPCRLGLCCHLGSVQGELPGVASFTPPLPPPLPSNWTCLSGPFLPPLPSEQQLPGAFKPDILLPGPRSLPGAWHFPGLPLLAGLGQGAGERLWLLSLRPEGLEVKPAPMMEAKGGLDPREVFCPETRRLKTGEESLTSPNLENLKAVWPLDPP
# Procedure, shortened: as §1
# ETV7 = target: T5, ETV7 (Homo sapiens, UniProt Q9Y603 1-341)
# T5 sequence: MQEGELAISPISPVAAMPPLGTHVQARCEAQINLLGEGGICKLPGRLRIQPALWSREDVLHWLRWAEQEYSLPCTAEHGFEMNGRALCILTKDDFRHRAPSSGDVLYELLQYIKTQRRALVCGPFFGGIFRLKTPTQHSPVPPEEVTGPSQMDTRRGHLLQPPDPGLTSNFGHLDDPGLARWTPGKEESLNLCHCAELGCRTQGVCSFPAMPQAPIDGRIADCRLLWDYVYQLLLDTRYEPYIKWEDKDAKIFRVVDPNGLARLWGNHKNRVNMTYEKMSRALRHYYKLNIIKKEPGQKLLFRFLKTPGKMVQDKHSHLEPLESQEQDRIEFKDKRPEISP
# Procedure, shortened: as §1
# ELF5 = target: T6, ELF5 (Homo sapiens, UniProt Q9UKW6-2 1-255)
# T6 sequence: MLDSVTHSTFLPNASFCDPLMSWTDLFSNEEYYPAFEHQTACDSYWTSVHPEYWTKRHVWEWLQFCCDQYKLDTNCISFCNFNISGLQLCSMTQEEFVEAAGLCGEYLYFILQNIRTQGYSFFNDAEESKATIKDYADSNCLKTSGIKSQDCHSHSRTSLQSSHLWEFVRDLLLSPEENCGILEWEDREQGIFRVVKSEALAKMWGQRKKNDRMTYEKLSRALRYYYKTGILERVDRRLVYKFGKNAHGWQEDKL
# Procedure, shortened: as §1
# ETV6 = ETV6 (Homo sapiens, UniProt P41212 1-452)
# Chain of ETV6 (P41212 whole entry): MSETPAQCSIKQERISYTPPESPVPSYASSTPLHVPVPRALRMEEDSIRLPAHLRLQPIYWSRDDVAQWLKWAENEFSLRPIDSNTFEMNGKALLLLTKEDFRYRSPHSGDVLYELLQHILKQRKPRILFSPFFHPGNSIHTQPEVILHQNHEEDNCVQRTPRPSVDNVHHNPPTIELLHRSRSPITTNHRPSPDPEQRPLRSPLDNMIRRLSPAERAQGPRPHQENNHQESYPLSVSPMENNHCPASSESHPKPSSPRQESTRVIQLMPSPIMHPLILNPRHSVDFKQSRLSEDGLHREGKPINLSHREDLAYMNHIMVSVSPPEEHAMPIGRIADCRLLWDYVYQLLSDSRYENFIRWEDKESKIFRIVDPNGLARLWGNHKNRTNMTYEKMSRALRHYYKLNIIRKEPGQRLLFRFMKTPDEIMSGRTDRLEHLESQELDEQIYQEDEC
# Procedure, shortened: as §1
# SPDEF = target: T7, SPDEF (Homo sapiens, UniProt O95238 1-335)
# T7 sequence: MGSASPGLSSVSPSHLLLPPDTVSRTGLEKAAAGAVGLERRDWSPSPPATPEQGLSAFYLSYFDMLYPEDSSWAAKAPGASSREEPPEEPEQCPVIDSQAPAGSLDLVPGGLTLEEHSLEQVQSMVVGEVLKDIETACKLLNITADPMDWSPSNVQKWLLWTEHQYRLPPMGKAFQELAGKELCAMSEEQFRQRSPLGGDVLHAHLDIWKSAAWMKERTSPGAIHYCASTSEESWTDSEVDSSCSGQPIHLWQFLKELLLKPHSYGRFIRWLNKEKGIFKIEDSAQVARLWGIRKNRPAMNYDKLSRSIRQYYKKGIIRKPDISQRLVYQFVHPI
# Procedure, shortened: as §1
sequence,measurement,setting,value
AGTTGC,binding signal,FLI1,"1.04 fold enrichment (6-mer frequency, TF over GST control)"
same,binding signal,SPI1,"1.07 fold enrichment (6-mer frequency, TF over GST control)"
same,binding signal,ELK3,"1.03 fold enrichment (6-mer frequency, TF over GST control)"
same,binding signal,ELK4,"1.02 fold enrichment (6-mer frequency, TF over GST control)"
same,binding signal,ETV3L,"1.01 fold enrichment (6-mer frequency, TF over GST control)"
same,binding signal,ETV7,"1.11 fold enrichment (6-mer frequency, TF over GST control)"
same,binding signal,ELF5,"1.02 fold enrichment (6-mer frequency, TF over GST control)"
same,binding signal,ETV6,"1.03 fold enrichment (6-mer frequency, TF over GST control)"
TGTTGG,binding signal,FLI1,"1.01 fold enrichment (6-mer frequency, TF over GST control)"
same,binding signal,SPDEF,"1 fold enrichment (6-mer frequency, TF over GST control)"
GTGACT,binding signal,FLI1,"1.02 fold enrichment (6-mer frequency, TF over GST control)"
same,binding signal,ETV3L,"1.01 fold enrichment (6-mer frequency, TF over GST control)"
